The subject of the experiment is CLK2. Conditions: concentration: 1 μM, replicates: in singlicate; n = 1.
Consider `CC(=O)N1CCN(c2ccc(Nc3nccc(-c4sc(C(C)C)nc4-c4cccc(NS(=O)(=O)c5cccc(Cl)c5)c4)n3)cn2)CC1` [GSK1660437], for which the “%Inh” value is on record as 0%.

On to `Cl.Cl.NCC(C(=O)Nc1cc(Br)c(-c2ccnc3[nH]ccc23)s1)c1ccccc1` (centres unmarked) [GSK1269851], for which the “%Inh” value was determined as 100%. The figure for `CC(C)(C)c1ccc2nccc(Nc3cccc(O)c3)c2c1` [GW856795] is 0%; for `NCCCC(NC(=O)c1cc(Br)c(-c2ccnc3[nH]ccc23)s1)c1ccccc1.O=C(O)C(F)(F)F.O=C(O)C(F)(F)F` (centres unmarked) [GSK1287544] it is 61%. The figure for `Cl.c1ccc(-c2ccc3c(Nc4ccc5[nH]ncc5c4)ccnc3c2)nc1` [GW440137] is 67%; for `c1ccc(Oc2ccc(Nc3ccnc4cc(-c5ccc(CNCCN6CCOCC6)o5)ccc34)cc2)nc1` [GW567145] it is 0%; for `O=C(Nc1cccc(Oc2ccc3nc(NC(=O)C4CC4)cn3n2)c1)c1ccccc1C(F)(F)F` it is 73%.

Regarding `CC(C)c1nc(-c2cccc(NS(=O)(=O)c3c(F)cccc3F)c2F)c(-c2ccnc(Nc3ccc(N4CCOCC4)nc3)n2)s1` [GSK2008607], the “%Inh” value is listed as 0%. As for `Nc1ncc(-c2cccnc2)c2scc(-c3ccc4c(c3)CCN4C(=O)Cc3ccccc3)c12` [GSK683281], the figure is 0%; as for `Cn1cc(-c2ccc3c(c2)CCN3C(=O)Cc2cccc(F)c2)c2c(N)ncnc21` [GSK2603358], 0%. Take `Cl.NC(=O)c1cccc(Nc2nccc(Nc3ccc(Oc4c(Cl)cccc4Cl)c(Cl)c3)n2)c1` [GW659009]: the “%Inh” value was 0%.

These data come from PMC5540273 (PLoS ONE, 2017).
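Also: KINOMEscan kinase panel screen.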
